From PubChem BioAssay (NCATS)
Records with an inconclusive call do not appear. Entries that show only a call come without a potency. Unmarked numbers belong to inactive results. Activity calls are given as the source filed them. Unless noted, calls follow the shape of the dose curve; as a rule, active = well fitted curve in the direction sought with a large enough effect; inconclusive = small, poorly fitted or top-dose-only effect, or another doubt; inactive = no such curve, though single readings can be large; an effect the other way counts as inactive or inconclusive.

Assays:
[1] = target: Cytochrome P450 3A4 (Homo sapiens) (UniProt P08684); test: qHTS Assay for Inhibitors and Substrates of Cytochrome P450 3A4 (AID 884); also: nearly all actives have a fitted effect of over 50% in size; also: potency is read from the fitted curve at half-maximal effect
Method in brief: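 20 nM human CYP3A4 with 25 uM Luciferin-PPXE (at KM) in 200 mM KPO4, preincubated 10 min with compound; NADPH regeneration started a 60 min RT reaction. Luciferin detected by luminescence, normalized to 57 uM ketoconazole as full inhibition.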

[2] = target: Cytochrome P450 2C19 (Homo sapiens) (UniProt P33261); test: qHTS Assay for Inhibitors and Substrates of Cytochrome P450 2C19 (AID 899); also: nearly all actives have a fitted effect of over 60% in size; also: potency is read from the fitted curve at half-maximal effect
Method in brief: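 Luminescence readout of luciferin formed from 10uM Luciferin-H EGE (KM level) by 5 nM CYP2C19 in 50mM KPO4. 60 min NADPH-driven reaction at 37C after 10 min compound preincubation; data scaled to 57uM ketoconazole inhibition.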

[3] = target: Luciferin 4-monooxygenase (Photinus pyralis) (UniProt P08659); test: Biochemical firefly luciferase enzyme assay for NPC (AID 624030);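 also: purified P. pyralis luciferase at 10 nM with luciferin and ATP substrate; nearly all actives have a fitted effect of over 70% in size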
Method in brief: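 Direct inhibition of firefly luciferase enzyme (10 nM final, 50 mM Tris Acetate) assessed by luminescence within 5 minutes. Percent activity scaled between DMSO and PTC124 positive control, with concentration-effect curves classified by fit quality and response.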

[4] = qHTS Assay for Identification of Small Molecule Agonists for Hypoxia Response Element Signaling Pathway (AID 914; active = well fitted activation curve with a large enough effect in the signal ratio, with a control signal flat, not every such curve was filed as active; the % refers to the signal ratio); details: ME-180 (cervical carcinoma) HRE-bla reporter, beta-lactamase ratio, CoCl2, 17 h; hits give high values
Method in brief: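 Read-out: CCF4 FRET ratio of 460nm to 530nm emission (excitation 405nm) after 2.5 hours at room temperature, taken from HRE-bla ME-180 cells that had been exposed to compound and EC50 CoCl2 for 17 hours.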

[5] = target: ATP-dependent 6-phosphofructokinase (Trypanosoma brucei brucei) (UniProt O15648); test: qHTS Assay to Find Inhibitors of T. brucei phosphofructokinase: hit validation (AID 492961);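 also: luminescence reports ADP formed as PFK phosphorylates fructose-6-phosphate with ATP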
Method in brief: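 ADP-Glo luminescence read-out of ADP formed by 1.25 nM PFK from 0.1 mM ATP and 0.5 mM F6P (TEA pH 8.0, 45 min, RT). Compounds titrated; activity normalized to no-enzyme and full-enzyme controls.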

[6] = target: Ubiquitin carboxyl-terminal hydrolase 1 (Homo sapiens) (UniProt O94782); test: Inhibitors of USP1/UAF1: Pilot qHTS (AID 504865);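 also: rhodamine fluorescence freed from ubiquitin-rhodamine substrate followed over time; top concentration of the series differs between compounds; nearly all actives have a fitted effect of over 35% in size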
Method in brief: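 1nM USP1/UAF1 + cpd, 15 min RT; start w/ Ub-Rho 150nM final; kinetic FL 480/540 nm, 6 reads q60 s. Buffer 50mM HEPES pH 7.8, 0.5mM EDTA, 1mM TCEP, 0.01% Tween-20, 0.1 mg/ml BSA.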

[7] = S16 Schwann cell viability assay (CellTiter-Glo assay) (AID 624031);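 also: cellular ATP luminescence as a viability measure; nearly all actives have a fitted effect of over 70% in size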
Method in brief: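 Luminescent ATP read-out (CellTiter-Glo) after 24 h compound exposure of native S16 rat Schwann cells at 37 °C. Signals were normalized between cell-free wells and DMSO-treated cells, set as 0% activity.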

[8] = S16 Schwann cell PMP22 intronic element beta-lactamase assay (AID 624044; calls by dose curve; also: nearly all actives have a fitted effect of over 15% in size)
Method in brief: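 Rat S16 Schwann cells with beta-Lac driven by a PMP22 intronic element, compound-treated 24 h at 37 °C. LiveBLAzer FRET B/G read: 460 nm normalized to potassium clavulanate vs DMSO; 535 nm FRET as viability; concentration-effect curves classified.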

3D7 = test: qHTS profiling for inhibitors of Plasmodium falciparum proliferation (AID 504749); also: nearly all actives have a fitted effect of over 60% in size; also: potency is read from the fitted curve at half-maximal effect; details: P. falciparum in erythrocytes, SYBR Green DNA, 72 h; series mostly up to 28.7 µM
Method in brief: (§1)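 Three-day growth assay of blood-stage parasites in erythrocytes (0.3% parasitemia, 2.5% hematocrit) at 37 C, 5% CO2, quantified by SYBR Green DNA staining after overnight detergent lysis.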

CP191 = test: as above; details: P. falciparum in erythrocytes, SYBR Green DNA, 72 h; series mostly up to 28.7 µM
Method in brief: as §1

CP237 = test: as above; details: P. falciparum in erythrocytes, SYBR Green DNA, 72 h; series mostly up to 28.7 µM
Method in brief: as §1

CP250 = test: as above; details: P. falciparum in erythrocytes, SYBR Green DNA, 72 h; series mostly up to 28.7 µM
Method in brief: as §1

CP252 = test: as above; details: P. falciparum in erythrocytes, SYBR Green DNA, 72 h; series mostly up to 28.7 µM
Method in brief: as §1

Dd2 = test: as above; details: P. falciparum in erythrocytes, SYBR Green DNA, 72 h; series mostly up to 28.7 µM
Method in brief: as §1

FAB9 = test: as above; details: P. falciparum in erythrocytes, SYBR Green DNA, 72 h; series mostly up to 28.7 µM
Method in brief: as §1

HB3 = test: as above; details: P. falciparum in erythrocytes, SYBR Green DNA, 72 h; series mostly up to 28.7 µM
Method in brief: as §1

PC49 = test: as above; details: P. falciparum in erythrocytes, SYBR Green DNA, 72 h; series mostly up to 28.7 µM
Method in brief: as §1

[9] = target: Cytochrome P450 2C9 (Homo sapiens) (UniProt P11712); test: qHTS Assay for Inhibitors and Substrates of Cytochrome P450 2C9 (AID 883); also: nearly all actives have a fitted effect of over 60% in size; also: potency is read from the fitted curve at half-maximal effect
Method in brief: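 Luminescent read-out of deoxyluciferin hydroxylation, normalized to 57uM sulphaphenazole (AC100). Reaction: 10nM enzyme, 100uM Luciferin-H (equal to KM), 25mM KPO4, 10 min compound preincubation, then 60 min with NADPH regeneration, both at 37C.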

[10] = target: Muscarinic acetylcholine receptor M1 (Rattus norvegicus) (UniProt P08482); test: qHTS Assay for Antagonists of Acetylcholine Muscarinic M1 Receptor: Kinetic Measurement of Intracellular Calcium Response (AID 943);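 also: Fluo-4 calcium signal as peak divided by basal fluorescence over 4 min; nearly all actives have a fitted effect of over 75% in size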
Method in brief: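 Intracellular calcium flux, recorded with Fluo-4 in a kinetic plate reader, served as signal; the response to carbachol at EC80 (100 nM final) was taken as maximal over minimal fluorescence after a 10 min compound pre-incubation in rat M1-CHO cells.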

Cytochrome P450 2C19 (Homo sapiens), sequence (P33261 whole entry, looked up): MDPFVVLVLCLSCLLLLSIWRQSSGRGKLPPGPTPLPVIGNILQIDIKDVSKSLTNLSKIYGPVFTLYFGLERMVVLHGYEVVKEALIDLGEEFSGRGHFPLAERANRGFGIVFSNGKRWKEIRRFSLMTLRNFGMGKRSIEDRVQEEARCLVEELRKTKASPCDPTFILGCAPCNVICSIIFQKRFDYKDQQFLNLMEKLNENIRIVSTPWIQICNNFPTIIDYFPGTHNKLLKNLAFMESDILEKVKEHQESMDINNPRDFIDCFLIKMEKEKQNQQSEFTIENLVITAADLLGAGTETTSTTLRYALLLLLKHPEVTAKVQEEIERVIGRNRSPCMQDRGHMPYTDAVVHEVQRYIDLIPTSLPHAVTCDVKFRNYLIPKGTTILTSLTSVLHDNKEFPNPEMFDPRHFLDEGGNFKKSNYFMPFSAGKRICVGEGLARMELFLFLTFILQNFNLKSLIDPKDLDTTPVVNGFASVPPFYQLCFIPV
Ubiquitin carboxyl-terminal hydrolase 1 (Homo sapiens), sequence (O94782 whole entry, looked up): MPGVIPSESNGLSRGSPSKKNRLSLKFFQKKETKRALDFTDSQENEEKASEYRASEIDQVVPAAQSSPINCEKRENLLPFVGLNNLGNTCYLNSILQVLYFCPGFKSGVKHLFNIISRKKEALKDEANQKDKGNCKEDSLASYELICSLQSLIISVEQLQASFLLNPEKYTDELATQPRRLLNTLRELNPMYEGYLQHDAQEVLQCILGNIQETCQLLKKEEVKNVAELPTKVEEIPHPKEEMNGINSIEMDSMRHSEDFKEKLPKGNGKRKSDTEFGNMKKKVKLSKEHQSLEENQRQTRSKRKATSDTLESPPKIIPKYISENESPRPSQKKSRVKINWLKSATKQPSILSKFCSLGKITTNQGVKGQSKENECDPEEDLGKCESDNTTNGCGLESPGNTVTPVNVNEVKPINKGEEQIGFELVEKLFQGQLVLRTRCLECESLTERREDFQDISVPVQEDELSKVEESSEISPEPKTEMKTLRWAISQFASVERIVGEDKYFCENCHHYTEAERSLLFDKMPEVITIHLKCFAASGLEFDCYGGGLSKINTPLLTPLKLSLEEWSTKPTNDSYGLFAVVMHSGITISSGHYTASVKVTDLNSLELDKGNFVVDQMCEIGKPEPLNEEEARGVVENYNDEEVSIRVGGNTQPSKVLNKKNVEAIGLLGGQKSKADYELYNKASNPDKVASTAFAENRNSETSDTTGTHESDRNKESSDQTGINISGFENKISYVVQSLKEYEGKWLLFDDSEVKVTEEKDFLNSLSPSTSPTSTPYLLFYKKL
ATP-dependent 6-phosphofructokinase (Trypanosoma brucei brucei), sequence (O15648 whole entry, looked up): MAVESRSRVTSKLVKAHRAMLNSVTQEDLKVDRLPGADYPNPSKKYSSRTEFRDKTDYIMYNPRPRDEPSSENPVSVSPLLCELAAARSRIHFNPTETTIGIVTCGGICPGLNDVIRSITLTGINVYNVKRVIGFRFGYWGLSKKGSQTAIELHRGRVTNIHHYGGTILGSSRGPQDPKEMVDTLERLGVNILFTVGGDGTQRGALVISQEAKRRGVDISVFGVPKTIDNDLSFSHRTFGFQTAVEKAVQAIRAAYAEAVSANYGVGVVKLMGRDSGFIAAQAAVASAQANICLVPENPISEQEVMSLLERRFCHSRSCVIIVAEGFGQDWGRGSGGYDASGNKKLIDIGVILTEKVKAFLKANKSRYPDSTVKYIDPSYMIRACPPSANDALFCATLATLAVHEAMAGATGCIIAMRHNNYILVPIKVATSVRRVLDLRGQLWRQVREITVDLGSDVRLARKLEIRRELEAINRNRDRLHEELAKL
Luciferin 4-monooxygenase (Photinus pyralis), sequence (P08659 whole entry, looked up): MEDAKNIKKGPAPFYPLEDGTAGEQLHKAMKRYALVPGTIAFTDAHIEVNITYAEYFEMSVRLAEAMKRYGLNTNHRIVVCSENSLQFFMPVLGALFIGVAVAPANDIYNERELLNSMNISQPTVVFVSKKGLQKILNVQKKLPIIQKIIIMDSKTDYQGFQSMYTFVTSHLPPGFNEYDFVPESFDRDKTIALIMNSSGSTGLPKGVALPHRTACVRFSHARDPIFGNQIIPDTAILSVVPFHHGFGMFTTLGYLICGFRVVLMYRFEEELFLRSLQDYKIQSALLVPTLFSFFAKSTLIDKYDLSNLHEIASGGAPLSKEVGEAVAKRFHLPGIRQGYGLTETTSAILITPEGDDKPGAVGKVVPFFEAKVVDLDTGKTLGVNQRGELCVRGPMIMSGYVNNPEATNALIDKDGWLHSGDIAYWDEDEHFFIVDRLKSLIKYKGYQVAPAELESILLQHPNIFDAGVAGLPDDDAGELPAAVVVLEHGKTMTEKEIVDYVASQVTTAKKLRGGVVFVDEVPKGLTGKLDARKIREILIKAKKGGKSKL
Cytochrome P450 3A4 (Homo sapiens), sequence (P08684 whole entry, looked up): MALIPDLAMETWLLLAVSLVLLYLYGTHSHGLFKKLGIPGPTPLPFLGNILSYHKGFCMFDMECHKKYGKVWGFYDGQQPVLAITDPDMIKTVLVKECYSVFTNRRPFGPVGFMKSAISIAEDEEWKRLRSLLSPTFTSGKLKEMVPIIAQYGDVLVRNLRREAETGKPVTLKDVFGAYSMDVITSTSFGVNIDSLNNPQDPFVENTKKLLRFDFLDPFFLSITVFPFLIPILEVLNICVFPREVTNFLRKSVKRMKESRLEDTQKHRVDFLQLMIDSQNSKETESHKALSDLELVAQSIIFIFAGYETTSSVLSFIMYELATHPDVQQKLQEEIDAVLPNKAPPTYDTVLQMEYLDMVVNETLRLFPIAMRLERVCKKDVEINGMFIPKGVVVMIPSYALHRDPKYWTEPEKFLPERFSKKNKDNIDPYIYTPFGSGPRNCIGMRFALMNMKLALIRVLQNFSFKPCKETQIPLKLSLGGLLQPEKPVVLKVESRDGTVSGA
Cytochrome P450 2C9 (Homo sapiens), sequence (P11712 whole entry, looked up): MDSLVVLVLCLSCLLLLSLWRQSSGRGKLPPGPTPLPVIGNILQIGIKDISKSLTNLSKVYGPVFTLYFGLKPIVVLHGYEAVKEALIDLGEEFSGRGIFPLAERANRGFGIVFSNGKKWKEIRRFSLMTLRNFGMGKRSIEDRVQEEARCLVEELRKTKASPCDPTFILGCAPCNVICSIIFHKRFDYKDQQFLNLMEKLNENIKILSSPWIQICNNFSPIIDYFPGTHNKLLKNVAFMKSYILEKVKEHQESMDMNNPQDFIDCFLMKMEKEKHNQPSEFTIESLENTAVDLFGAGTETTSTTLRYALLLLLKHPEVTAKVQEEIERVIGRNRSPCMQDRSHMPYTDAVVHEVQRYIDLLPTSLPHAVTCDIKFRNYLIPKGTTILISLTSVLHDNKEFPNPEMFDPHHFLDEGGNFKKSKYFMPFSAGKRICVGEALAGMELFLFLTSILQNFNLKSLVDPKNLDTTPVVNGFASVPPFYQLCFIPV
Muscarinic acetylcholine receptor M1 (Rattus norvegicus), sequence (P08482 whole entry, looked up): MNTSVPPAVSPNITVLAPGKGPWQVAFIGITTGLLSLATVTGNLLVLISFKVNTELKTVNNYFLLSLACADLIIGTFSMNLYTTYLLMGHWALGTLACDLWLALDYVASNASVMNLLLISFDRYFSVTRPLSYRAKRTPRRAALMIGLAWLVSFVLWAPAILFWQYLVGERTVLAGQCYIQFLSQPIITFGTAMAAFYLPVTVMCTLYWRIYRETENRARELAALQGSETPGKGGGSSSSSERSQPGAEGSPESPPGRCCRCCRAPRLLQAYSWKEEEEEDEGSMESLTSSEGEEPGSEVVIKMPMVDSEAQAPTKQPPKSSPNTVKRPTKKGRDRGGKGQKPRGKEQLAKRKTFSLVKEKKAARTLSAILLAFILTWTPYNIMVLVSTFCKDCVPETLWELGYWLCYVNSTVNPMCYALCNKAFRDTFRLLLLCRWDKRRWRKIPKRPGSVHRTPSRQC

Q: With S=P(C1CCCCC1)(C1CCCCC1)[C@H](c1cccnc1)N1CCCC1 as the compound, how does the Potency [1] read?
A: 3.16 µM (active)

Q: What about the Potency [2] of the same compound?
A: 1.26 µM (active)

Q: With O=c1[nH]cnc2[nH]cc(CN3CCCCC3)c12 as the compound, how does the outcome [3] read?
A: inactive

Q: Which outcome [3] does the source give for Cc1ccc(O)cc1 (tested in a mixture with another compound) here?
A: inactive

Q: Which Potency [2] does the source give for Cc1ccc(S(=O)ON2CCC(C(=O)O)(c3ccccc3)CC2)cc1 (stereo not given) here?
A: inactive

Q: Which activation [4] does the source give for C[C@]12CC[C@@H]3[C@H](CCC4=CC(=O)CC[C@]43C)[C@]1(O)CC[C@@]2(O)C(=O)CO here?
A: 7.15%

Q: Which Potency [2] does the source give for C[N+]1([O-])[C@H]2CC[C@H]1CC(OC(=O)[C@@H](CO)c1ccccc1)C2 (stereo not given in full) here?
A: inactive

Q: What about the outcome [5] of the same compound?
A: inactive

Q: What about the Potency [6] of the same compound?
A: inactive

Q: What about the outcome [3] of the same compound?
A: inactive

Q: What about the outcome [7] of the same compound?
A: inactive

Q: What about the outcome [8] of the same compound?
A: inactive

Q: What about the Potency (3D7) of the same compound?
A: inactive

Q: What about the Potency (CP191) of the same compound?
A: inactive

Q: What about the Potency (CP237) of the same compound?
A: inactive

Q: And the Potency (CP250)?
A: inactive

Q: What about the Potency (CP252) of the same compound?
A: inactive

Q: What about the Potency (Dd2) of the same compound?
A: inactive

Q: What about the Potency (FAB9) of the same compound?
A: inactive

Q: What about the Potency (HB3) of the same compound?
A: inactive

Q: And the Potency (PC49)?
A: inactive

Q: Which activation [4] does the source give for Nc1nnnn1CCO here?
A: 12.2%

Q: With CC(=O)O[C@H]1CC[C@@]2(C)[C@@H](CC[C@H]3[C@H]2CC(=O)[C@]2(C)[C@@H]3C[C@@H](N3CC3)[C@H]2C(C)=O)C1 as the compound, how does the activity change, negative = inhibition [1] read?
A: 71.6% [at 11.4 µM]

Q: What about the Potency [2] of the same compound?
A: inactive

Q: And the activation [4]?
A: 5.69%

Q: Which results are given for CN[C@H]1[C@H](C)O[C@@H](O[C@@H]2C/C=C(/C)C/C(C)=C\C=C/CC[C@@H](C)CNC(=O)/C=C\C=C/[C@H]2C)C[C@@H]1O?
A: activity change, negative = inhibition [9]: -5.72% [at 11.4 µM]; Potency [2]: inactive

Q: With C[C@@H]1O[C@@H](O[C@H]2C[C@@H](O)[C@@]3(CO)[C@H]4[C@H](O)C[C@]5(C)[C@@H](C6=CC(=O)OC6)CC[C@]5(O)[C@H]4CC[C@@]3(O)C2)[C@@H](O)[C@H](O)[C@H]1O as the compound, how does the outcome [5] read?
A: inactive

Q: And the Potency [6]?
A: inactive

Q: And the outcome [3]?
A: inactive

Q: And the outcome [7]?
A: inactive

Q: And the outcome [8]?
A: inactive

Q: And the Potency (3D7)?
A: inactive

Q: And the Potency (CP191)?
A: inactive

Q: And the Potency (CP237)?
A: inactive

Q: What about the Potency (CP250) of the same compound?
A: inactive

Q: And the Potency (CP252)?
A: inactive

Q: And the Potency (Dd2)?
A: inactive

Q: And the Potency (FAB9)?
A: inactive

Q: And the Potency (HB3)?
A: inactive

Q: And the Potency (PC49)?
A: inactive

Q: With CC1=NN(c2ccccc2)C(=O)[C@@H]1N=Nc1ccc([As](=O)(O)O)c(O)c1 as the compound, how does the Potency [9] read?
A: 3.16 µM (active)

Q: Which Potency [10] does the source give for C[C@@H](Cc1ccc(O)cc1)NC[C@@H](O)c1cc(O)cc(O)c1 here?
A: inactive

Q: And the outcome [5]?
A: inactive

Q: What about the Potency [6] of the same compound?
A: inactive

Q: And the outcome [3]?
A: inactive

Q: And the outcome [7]?
A: inactive

Q: What about the outcome [8] of the same compound?
A: inactive

Q: And the Potency (3D7)?
A: inactive

Q: What about the Potency (CP191) of the same compound?
A: inactive

Q: And the Potency (CP237)?
A: inactive

Q: What about the Potency (CP250) of the same compound?
A: inactive

Q: And the Potency (CP252)?
A: inactive

Q: What about the Potency (Dd2) of the same compound?
A: inactive

Q: What about the Potency (FAB9) of the same compound?
A: inactive

Q: What about the Potency (HB3) of the same compound?
A: inactive

Q: And the Potency (PC49)?
A: inactive

Q: With O=C1C[C@@H]2OCC=C3CN4CC[C@]56c7ccccc7N1[C@@H]5[C@@H]2[C@H]3C[C@H]46 (tested in a mixture with another compound) as the compound, how does the outcome [5] read?
A: inactive

Q: What about the Potency [6] of the same compound?
A: inactive

Q: What about the outcome [7] of the same compound?
A: inactive

Q: And the outcome [8]?
A: inactive

Q: And the Potency (3D7)?
A: inactive

Q: And the Potency (CP191)?
A: inactive

Q: And the Potency (CP237)?
A: 8.91 µM (active)

Q: What about the Potency (CP250) of the same compound?
A: inactive

Q: And the Potency (CP252)?
A: inactive

Q: And the Potency (Dd2)?
A: 10 µM (active)

Q: And the Potency (FAB9)?
A: inactive

Q: What about the Potency (HB3) of the same compound?
A: inactive

Q: What about the Potency (PC49) of the same compound?
A: inactive
